A number with no mark means an inactive call.
Each compound was assayed on Vero E6 infected with SARS-CoV-2 (assay: inhibition of SARS-CoV-2 cytopathic effect; higher = more antiviral protection, active = above 15). Settings: 833.33 nM; 48 h.

Compared with `C[C@H](Cc1ccc(O)c(O)c1)[C@@H](C)Cc1ccc(O)c(O)c1` [masoprocol], `COc1cc(C#N)ccc1S(=O)(=O)Nc1ccc2c(c1)cc(C)c(=O)n2C` is lower in “inhibition of SARS-CoV-2 cytopathic effect” value (“inhibition” for short): -1.7% for the first, -4.02% for the second.

Going from `O=C(O)/C=C\c1c[nH]cn1` [cis-Urocanic acid] to `CCCCCCCCCCCCCCCCCCCCCCCCC(=O)O` [pentacosanoic-acid], the “inhibition” value rises from -0.955% to -0.23%.

In the case of `COc1cc2ncnc(Nc3ccc(Cl)cc3F)c2cc1OC`, the “inhibition” value is reported as -5%.

Same assay, conditions: 10000 nM; 48 h

First: c1ccc(-c2nn3c(c2-c2ccnc4cc(OCCN5CCOCC5)ccc24)CCC3)nc1
Second: N[C@@H]1c2cccnc2[C@H](OC(=O)N2CCC(n3c(=O)[nH]c4ncccc43)CC2)CC[C@H]1c1cccc(F)c1F [rimegepant]
The “inhibition” value of the first is higher: 0.94% for the first, 0.55% for the second.

First: COc1cc(N2CCC(N3CCN(C)CC3)CC2)ccc1Nc1ncc(Cl)c(Nc2ccccc2S(=O)(=O)C(C)C)n1
Second: COc1cc(C#N)ccc1S(=O)(=O)Nc1ccc2c(c1)cc(C)c(=O)n2C
The “inhibition” value of the first is lower: -15.5% for the first, -0.1% for the second.

Compared with `CCCCNC(=O)NS(=O)(=O)c1ccc(C)cc1` [tolbutamide], `CCCCOc1ccc(C(=O)Nc2ccc(F)cc2F)cc1` is lower in “inhibition” value: -0.3% for the first, -1.07% for the second.

First: N#C/C(=C\c1ccc(O)c(O)c1)C(=O)NCCCCc1ccccc1
Second: O=C(O)[C@H](Cc1ccccc1)NCc1ccc(Cl)cc1
The “inhibition” value of the first is lower: -0.03% for the first, 0.65% for the second.

First: CC(C(=O)O)c1cccc(C(=O)c2ccccc2)c1 (stereo not given) [ketoprofen]
Second: COc1ccc2nc(NC(=O)Nc3ccccc3)sc2c1 [frentizole]
The “inhibition” value of the first is lower: -0.97% for the first, 1.78% for the second.

First: CCC(CC)Nc1nc(C)c(-c2ccc(OC(F)(F)F)cc2OC)nc1OC
Second: CCC(CC)Nc1cc(C)nc(Oc2c(C)cc(C)cc2C)c1C
The “inhibition” value of the first is higher: -0.01% for the first, -1.59% for the second.

`O=C1C[C@@H](c2ccc(O)cc2)Oc2cc(O)ccc21` and `C[C@H](Cc1ccc(O)c(O)c1)[C@@H](C)Cc1ccc(O)c(O)c1` [masoprocol] are the same in “inhibition” value: 12% for the first, 12% for the second.

Compared with `Cn1cc(-c2cnn3c(N)c(Br)c([C@@H]4CCCNC4)nc23)cn1`, `Cc1ccc2c(c1)[C@]13CCCC[C@@H]1[C@H](C2)N(C)CC3` [dimemorfan] is higher in “inhibition” value: 0.48% for the first, 0.98% for the second.

Going from `O=C1NC(=O)[C@@]2(CCOc3ccc(F)cc32)N1` [sorbinil] to `CNC(=O)c1cc2c(cn1)[nH]c1ccccc12`, the “inhibition” value rises from -0.07% to 1.58%.

Compared with `C[C@](N)(Cc1ccc(O)c(O)c1)C(=O)O` [methyldopa], `O=C(O)c1cc(O)c(O)c(O)c1` [gallic-acid] is higher in “inhibition” value: 0.52% for the first, 6.6% for the second.

First: C[C@@H](CN)CC(=O)O [3-methyl-GABA]
Second: CC[C@H](C)C(=O)O[C@H]1C[C@H](O)C=C2C=C[C@H](C)[C@H](CC[C@@H](O)C[C@@H](O)CC(=O)O)[C@H]21
The “inhibition” value of the first is lower: -0.34% for the first, 1.69% for the second.

Going from `CC(C)(C)C(=O)OCOC(=O)[C@@H]1N2C(=O)[C@@H](NC(=O)[C@H](N)c3ccccc3)[C@H]2SC1(C)C` [pivampicillin] to `CC1=C(C(=O)O)N2C(=O)[C@@H](NC(=O)[C@H](N)C3=CCC=CC3)[C@H]2SC1` [cephradine], the “inhibition” value rises from -3.25% to -2.73%.

Going from `CC(C)c1onc(-c2c(Cl)cccc2Cl)c1COc1ccc(/C=C/c2cccc(C(=O)O)c2)c(Cl)c1` to `CC(C)c1ccc(CC(=O)N2CCC[C@@H](c3cccc(OC(C)(C)C(=O)O)c3)C2)cc1`, the “inhibition” value falls from 0.01% to -0.15%.

First: C=CCc1cccc(/C=N/NC(=O)CN2CCN(Cc3ccccc3)CC2)c1O
Second: CCCc1nc(C(C)(C)O)c(C(=O)O)n1Cc1ccc(-c2ccccc2-c2nnn[nH]2)cc1 [olmesartan]
The “inhibition” value of the first is lower: -2.23% for the first, -0.94% for the second.

Compared with `CNNCc1ccc(C(=O)NC(C)C)cc1` [procarbazine], `CCCCN1CCCCC1C(=O)Nc1c(C)cccc1C` (stereo not given) [bupivacaine] is higher in “inhibition” value: 0.27% for the first, 0.61% for the second.

First: C[C@]12CC[C@@H]3c4ccc(O)cc4CC[C@H]3[C@@H]1CC[C@@H]2OC(=O)CCC1CCCC1 [estradiol-cypionate]
Second: CC(=O)O[C@]1(C(C)=O)CC[C@H]2[C@@H]3C=C(C)C4=CC(=O)CC[C@]4(C)[C@H]3CC[C@@]21C [megestrol-acetate]
The “inhibition” value of the first is higher: 1.69% for the first, 0.33% for the second.

First: C[C@@H](O)[C@H]1C(=O)N2C(C(=O)O)=C(S[C@@H]3CN[C@H](CNS(N)(=O)=O)C3)[C@H](C)[C@H]12 [doripenem]
Second: C[C@H](Nc1ncnc2nc[nH]c12)c1cc2cccc(Cl)c2c(=O)n1-c1ccccc1 [duvelisib]
The “inhibition” value of the first is higher: 0.46% for the first, -3.79% for the second.

Compared with `CCCCOC(=O)c1ccccc1Nc1cccc(C(F)(F)F)c1` [ufenamate], `COc1cc2ncnc(Nc3ccc(Cl)cc3F)c2cc1OC` is lower in “inhibition” value: 0.16% for the first, -11.2% for the second.

Going from `O=C(O)/C=C\c1c[nH]cn1` [cis-Urocanic acid] to `CCCCCCCCCCCCCCCCCCCCCCCCC(=O)O` [pentacosanoic-acid], the “inhibition” value falls from 1.12% to -2.38%.

For `Fc1ccc(-n2cc(CCCCN3CCC4(CC3)OCc3ccccc34)c3ccccc32)cc1` [siramesine], the “inhibition” value was 28.7% (active).
In the case of `O=C(c1ccc(-c2ccc(Cl)cc2)o1)N(Cc1ccccn1)c1ccc(N2CCNCC2)cc1`, the “inhibition” value is reported as 43.8% (active).

From the supplement of paper PMC13380429
